A selection: hits, their analogues and other compounds. The true share with any hit is near 7.9%.
HCMV antiviral – human cytomegalovirus inhibition | HFF cells, HCMV-luciferase reporter, 72 h; stronger effect = lower value | activity change, negative = inhibition, % at 57.5 µM | actives 4.5% (n = 410,000); in the data active = activity change below about -60%; inconclusive = no clear call, values can overlap the other calls; inactive = above about -39%
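Two compound doses tested in HFFs infected with HCMV-luciferase, MOI 1 PFU/cell, 72 h at 37C. Lysate luminescence read with OneGlo; data normalized against buffer-only and 10uM Salinomycin inhibitor controls.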
HCV inh – inhibitors of hepatitis C virus infection; AID 651820; Huh7.5.1 HCVcc-Cre infection, luciferase reporter, 44 h; actives 3.4% (n = 340,000); Potency, µM (doses to about 41.8 µM), without a hit: top-dose activity change, negative = inhibition, most hits filed as inhibitors; active = well fitted inhibition curve with a large enough effect; inconclusive = small, poorly fitted or top-dose-only effect, or another doubt; inactive = no such curve, though single readings can be large or run the other way; note: potency is the fitted concentration of half-maximal effect
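Cells seeded at 1,000/well and cultured 4 h, then compounds added followed by HCVcc-Cre virus (~0.5 moi). After 44 h further culture, luciferase substrate was added, plates held 15 min at room temperature, and luminescence read for 15 sec.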
MARV entry inh – blocks Marburg virus binding to or entry into cells; actives 1.8% (n = 300,000); AID 540276; Marburg virus pseudotyped entry inhibition, cell reporter; Potency, µM (doses to about 37.8 µM), without a hit: at the top dose activity change, negative = inhibition, usual class: inhibitors; calls by dose curve; tested in HEK293 cells; note: potency is the fitted concentration of half-maximal effect
LASV entry inh – Lassa virus entry inhibition; Lassa virus pseudotype entry inhibition, cell reporter; Potency, µM (top dose mostly 37.9 µM), inactives show at the top dose activity change, negative = inhibition, actives largely listed as inhibitors; actives 1.2% (n = 300,000); calls by dose curve; tested in HEK293 cells; note: potency is the fitted concentration of half-maximal effect; nearly all actives have a fitted effect of over 50% in size
FMDV antiviral – antivirals against foot and mouth disease virus | FMDV antiviral cell-based qHTS | Potency, µM (top dose mostly 57.9 µM), for inactives: top-dose activity change, negative = inhibition, most hits filed as inhibitors | actives 1.2% (n = 410,000) | AID 1159524; calls by dose curve; tested in HEK293T cells; note: read-out not given here; potency is the fitted concentration of half-maximal effect; nearly all actives have a fitted effect of over 45% in size
* = called active by the depositor; [ ] = remark or other dose. % is set by controls: 0 for no effect and ±100 for the full control effect.

Results for Cc1ncc(CO)c(/C=N/NC(=S)Nc2ccc(F)cc2)c1O ?
HCMV antiviral: -12; HCV inh: -19%; MARV entry inh: 14µM*; LASV entry inh: inconclusive; FMDV antiviral: 0%

How did O=C(COC(=O)CNC(=O)c1ccc(Cl)cc1Cl)NCc1ccco1 do in these assays?
HCMV antiviral: -4; HCV inh: 15%; MARV entry inh: 2.8µM*; LASV entry inh: inconclusive; FMDV antiviral: 7%

What do the screens show for `O=C1CC[C@@H](CN(Cc2cccnc2)C2CCN(c3ccc(NC(=O)c4cnccn4)cc3)CC2)N1`?
FMDV antiviral: 25%

How did COc1ccc(/C=C/C(=O)Nc2ccc3nc(N4CCC(C)CC4)cc(C)c3c2)cc1OC do in these assays?
HCMV antiviral: -88*; MARV entry inh: 10µM*; LASV entry inh: inconclusive; FMDV antiviral: -13%

How did CCS(=O)(=O)c1ncc(Cl)c(C(=O)Nc2c(C(=O)Nc3cccc(C)c3)oc3ccccc23)n1 do in these assays?
HCMV antiviral: 19; MARV entry inh: 39%[46.1 µM]; LASV entry inh: inconclusive; FMDV antiviral: -17%

Results for Cc1nn(Cc2noc(C(=O)NCc3cccc(F)c3)n2)c(C)c1Br ?
HCMV antiviral: 17; MARV entry inh: 4%[46.1 µM]; LASV entry inh: -28%[46.1 µM]; FMDV antiviral: -18%

What do the screens show for `CCOC(=O)c1[nH]cnc1N=Nc1c(O)ccc2ccccc12`?
HCMV antiviral: -97*; HCV inh: 7.9µM*; MARV entry inh: inconclusive; LASV entry inh: inconclusive; FMDV antiviral: -19%

Results for CC(=O)c1ccc(N2CCN(CC(O)COC(c3ccccc3)c3ccccc3C)CC2)cc1 (centres undefined) ?
HCMV antiviral: 30; HCV inh: 11µM*; MARV entry inh: inconclusive; LASV entry inh: 0%; FMDV antiviral: 2%

How did COc1cc2oc3cc(C#Cc4ccc(N)cc4)ccc3c(=O)c2cc1OC do in these assays?
HCMV antiviral: -4; HCV inh: inconclusive; FMDV antiviral: inconclusive

Results for COc1cc(O)c(C(C)=O)c(CC(=O)O)c1 ?
HCMV antiviral: 17; HCV inh: 3.2µM*; FMDV antiviral: -14%

What do the screens show for `COc1cc(C#Cc2c(-c3cncn3C)n(C)c3ccc(-c4cnc(N5CCOCC5)nc4)cc23)cc(OC)c1`?
HCMV antiviral: 47; HCV inh: 15%; FMDV antiviral: 20%

What do the screens show for `COc1cc(N)ccc1NC(=O)c1cc2ccccc2o1`?
HCMV antiviral: 66; HCV inh: -10%; FMDV antiviral: 33%

Results for Cc1cc2c(cc1S(=O)(=O)Nc1cccc(C#N)c1)OCC(=O)N2 ?
HCMV antiviral: inconclusive; LASV entry inh: 14%[46.1 µM]; FMDV antiviral: 54%

How did CCc1cc2c(nc1CC)CCN(CCC(C)=NOC[C@@H](O)[C@H]1O[C@@H]3OC(C)(C)O[C@H]3[C@@H]1O)C2 do in these assays?
MARV entry inh: -6%[14.2 µM]

What do the screens show for `Cc1cc(Br)ccc1NC(=S)Nc1cccc([N+](=O)[O-])c1`?
HCMV antiviral: -64*; HCV inh: inconclusive; MARV entry inh: 25%; LASV entry inh: -3%; FMDV antiviral: -23%

How did CN(N=Nc1nc[nH]c1C(N)=O)C1CCCCC1 do in these assays?
HCMV antiviral: -10; FMDV antiviral: 17%

Results for COc1ccc(N(CC(=O)N2CCc3ccccc3C2)S(=O)(=O)c2ccc(C)cc2)cc1Cl ?
HCMV antiviral: -18; MARV entry inh: -12%[46.1 µM]; LASV entry inh: inconclusive; FMDV antiviral: 33%

What do the screens show for `CNC(=O)c1ccc(-c2sc3nc(N4CCOCC4)c4c(c3c2N)CC(C)(C)OC4)o1`?
HCMV antiviral: 116; HCV inh: inconclusive; MARV entry inh: inconclusive; LASV entry inh: inconclusive; FMDV antiviral: -14%

Results for Fc1ccc(CN2CCN3CCCC3C2C2CCCCC2)cc1F (centres undefined) ?
HCMV antiviral: -6; HCV inh: -27%; MARV entry inh: inconclusive; LASV entry inh: 13µM*; FMDV antiviral: inconclusive

What do the screens show for `CC(C)CN(CC(C)C)c1nc(-c2ccc(Cl)cc2)nc2ccccc12`?
HCMV antiviral: 21; MARV entry inh: 8%[46.1 µM]; LASV entry inh: 12%[46.1 µM]; FMDV antiviral: -21%

High-throughput results deposited in PubChem BioAssay by National Center for Advancing Translational Sciences (NCATS).
